According to the antibiotic and cytotoxicity screens of Wong et al. (2023):
Hit rate of the full screen: of about 39,000 compounds, about 1,500 (3.8%) were called active. For the sample, actives were picked, then their nearest neighbours and some compounds at random.

tested on: HSkMC (human skeletal muscle cells); assay: cytotoxicity call (relative viability < 0.9); conditions: 10 µM

| SMILES | cytotoxicity call |
| --- | --- |
| CC(C)N(CCOc1c(Br)cc(/C=C/C(=O)NCCCOc2c(Br)cc(CCN(C)C)cc2Br)cc1Br)C(C)C | active |
| Cc1ccc(S(=O)(=O)N(C)C[C@@H]2Oc3ccc(NS(=O)(=O)c4cn(C)cn4)cc3CC(=O)N([C@@H](C)CO)C[C@H]2C)cc1 | inactive |
| C[C@@H]1CCCCO[C@H](CN(C)Cc2ccc(Cl)c(Cl)c2)[C@@H](C)CN([C@@H](C)CO)C(=O)c2cc(NC(=O)C3CCCCC3)ccc2O1 | active |
| Cc1ccc(S(=O)(=O)Nc2ccc3c(c2)C(=O)N([C@H](C)CO)C[C@H](C)[C@@H](CN(C)Cc2ccc(Cl)c(Cl)c2)O3)cc1 | inactive |
| CC(C)NC(=O)N(C)C[C@H]1Oc2ccc(NS(=O)(=O)c3ccc(F)cc3)cc2CC(=O)N([C@@H](C)CO)C[C@H]1C | inactive |
| C=CCOC(=O)[C@@H]1[C@@H]2C=C[C@]3(O2)[C@H](C(=O)N(CC=C)Cc2ccccc2)N(c2cccc(Cl)c2CO)C(=O)[C@@H]13 | inactive |
| C[C@@H]1CN([C@@H](C)CO)C(=O)c2cc(NS(=O)(=O)c3ccc(Cl)cc3)ccc2O[C@@H]1CN(C)Cc1ccc(-c2ccccc2)cc1 | active |
| CCCC#Cc1cnc2c(c1)C(=O)N([C@@H](C)CO)C[C@H](C)[C@H](CN(C)C(=O)c1ccc3c(c1)OCO3)O2 | inactive |
| O=c1[nH]cc(F)c(=O)[nH]1 | inactive |
| CC(C)(O)C#Cc1ccc([C@H]2[C@H](CO)N3CCCCN(S(C)(=O)=O)C[C@@H]23)cc1 | inactive |
| Cc1noc(C)c1NC(=O)Nc1ccc2c(c1)C(=O)N([C@H](C)CO)C[C@H](C)[C@H](CN(C)C(=O)Nc1ccccc1)OCCCC[C@@H](C)O2 | inactive |
| C[C@@H]1CCCCO[C@@H](CN(C)C(=O)Nc2ccccc2)[C@H](C)CN([C@H](C)CO)C(=O)c2cc(NC(=O)Nc3ccccc3)ccc2O1 | inactive |
| Cc1ccc(S(=O)(=O)N(C)C[C@H]2Oc3ccc(NC(=O)Nc4ccc(C(F)(F)F)cc4)cc3CC(=O)N([C@@H](C)CO)C[C@@H]2C)cc1 | inactive |
| Cc1ccccc1S(=O)(=O)N(C)C[C@@H]1Oc2ccc(NC(=O)Nc3cccc(C(F)(F)F)c3)cc2CC(=O)N([C@@H](C)CO)C[C@@H]1C | active |
| COc1ccc(CN(C)C[C@H]2Oc3ccc(NS(C)(=O)=O)cc3C(=O)N([C@@H](C)CO)C[C@@H]2C)cc1 | inactive |
| C[C@@H]1CN([C@H](C)CO)C(=O)Cc2cc(NC(=O)C3CCCCC3)ccc2O[C@H]1CN(C)Cc1ccc(Oc2ccccc2)cc1 | inactive |
| COc1ccc(S(=O)(=O)Nc2cccc3c2O[C@@H](CN(C)C(=O)Nc2c(C)noc2C)[C@@H](C)CN([C@H](C)CO)C3=O)cc1 | inactive |
| COc1ccc(NC(=O)Nc2ccc3c(c2)C(=O)N([C@H](C)CO)C[C@H](C)[C@@H](CN(C)Cc2ccc(Cl)c(Cl)c2)OCCCC[C@@H](C)O3)cc1 | inactive |
| CC(C)(C)c1cc(NC(=O)Nc2ccc(Oc3ccnc4nc(O)cnc34)cc2F)n(-c2ccccc2)n1 | active |
| C[C@@H]1CN([C@@H](C)CO)C(=O)Cc2cc(NC(=O)C3CC3)ccc2O[C@H]1CN(C)Cc1ccc2c(c1)OCO2 | inactive |
| CC1(C)CCC(CN2CCN(c3ccc(C(=O)NS(=O)(=O)c4ccc(NCC5CCOCC5)c([N+](=O)[O-])c4)c(Oc4cnc5[nH]ccc5c4)c3)CC2)=C(c2ccc(Cl)cc2)C1 | inactive |
| CCCCCCc1nc(-c2ccc(-c3ccc(Cl)c(Cl)c3)o2)cc2c1[Si](C(C)C)(C(C)C)OC2 | active |
| C[C@@H]1CN([C@H](C)CO)C(=O)Cc2cc(NS(=O)(=O)c3cn(C)cn3)ccc2O[C@@H]1CN(C)S(=O)(=O)c1ccc(F)cc1 | inactive |
| Cc1ccc(S(=O)(=O)Nc2cccc3c2O[C@@H](CN(C)S(=O)(=O)c2cccs2)[C@@H](C)CN([C@H](C)CO)C3=O)cc1 | inactive |

| SMILES | cytotoxicity call |
| --- | --- |
| C[C@@H]1CN([C@H](C)CO)C(=O)c2cccc(NC(=O)C3CCCCC3)c2O[C@@H]1CN(C)C(=O)Nc1ccc(C(F)(F)F)cc1 | inactive |
| C=CCC[C@@H](Cc1ccc(F)cc1)C(=O)O[C@H](CNC(=O)[C@@H](CC=C)CC(=O)N(CCO)Cc1ccccc1)c1ccccc1 | active |
| COc1ccc(CN(C)C[C@@H]2OCCCC[C@H](C)Oc3ccc(NC(=O)Nc4cccc5ccccc45)cc3C(=O)N([C@H](C)CO)C[C@@H]2C)cc1 | inactive |
| CC(C)NC(=O)N(C)C[C@@H]1Oc2ccc(NC(=O)CCN3CCOCC3)cc2CC(=O)N([C@@H](C)CO)C[C@@H]1C | inactive |
| C[C@@H]1CN([C@@H](C)CO)C(=O)c2ccccc2-c2ccccc2CO[C@@H]1CN(C)Cc1cccc(C(F)(F)F)c1 | active |
| C[C@@H]1CN([C@@H](C)CO)C(=O)Cc2cc(NC(=O)Cc3cn(C)c4ccccc34)ccc2O[C@@H]1CN(C)Cc1ccc(Cl)c(Cl)c1 | inactive |
| C[C@@H]1CCCCO[C@@H](CN(C)Cc2ccccc2)[C@H](C)CN([C@H](C)CO)C(=O)c2cc(NC(=O)Nc3cccc4ccccc34)ccc2O1 | inactive |
| COc1ccc(C#Cc2ccc3c(c2)O[C@@H](CN(C)C(C)=O)[C@@H](C)CN([C@H](C)CO)S3(=O)=O)cc1 | inactive |
| CO[C@H]1CN(C)C(=O)c2ccc(NC(C)=O)cc2OC[C@@H](C)N(S(=O)(=O)c2cn(C)cn2)C[C@@H]1C | inactive |
| COc1cc2nc(N3CCN(C(=O)c4ccco4)CC3)nc(N)c2cc1OC.Cl | inactive |
| COc1ccc2[nH]c3c(-c4cccc5ccccc45)nccc3c2c1 | active |
| C[C@H](CO)N1C[C@H](C)[C@@H](CN(C)C(=O)Cc2ccncc2)Oc2ncc(C#CC3(O)CCCC3)cc2C1=O | inactive |
| C[C@@H]1CCCCO[C@@H](CN(C)C(=O)Nc2ccc3c(c2)OCO3)[C@H](C)CN([C@H](C)CO)C(=O)c2cc(NC(=O)Cc3ccccc3)ccc2O1 | inactive |
| CO[C@H]1/C=C\O[C@@]2(C)Oc3c(C)c(O)c4c(c3C2=O)[C@]2(C=C(NC(=O)/C(C)=C\C=C/[C@@H](C)[C@@H](O)[C@@H](C)[C@@H](O)[C@@H](C)[C@@H](OC(C)=O)[C@@H]1C)C4=O)OCC(=O)O2 | active |
| C[C@@H]1CN([C@@H](C)CO)C(=O)c2cc(C#Cc3ccccc3F)cnc2O[C@H]1CN(C)C(=O)c1ccc2c(c1)OCO2 | inactive |
| COc1ccc(C2=NS(=O)(=O)N(C)C(C(=O)N3CCC(C(N)=O)CC3)=C2)cc1 | inactive |
| COc1ccc(NC(=O)Nc2ccc3c(c2)C(=O)N([C@H](C)CO)C[C@@H](C)[C@@H](CN(C)Cc2ccc(C(F)(F)F)cc2)OCCCC[C@@H](C)O3)cc1 | active |
| COc1ccc(-c2cnc3c(c2)C(=O)N([C@@H](C)CO)C[C@@H](C)[C@@H](CN(C)C(=O)Cc2cccnc2)O3)cc1 | inactive |
| O=C(C[C@@H]1C[C@@H]2c3cc(NS(=O)(=O)c4ccc(F)cc4)ccc3O[C@@H]2[C@@H](CO)O1)N1CCOCC1 | inactive |
| COc1ccccc1CN1C[C@@H](C)[C@H](OC)CN(C)C(=O)c2cc(NC(=O)Nc3ccccc3OC)ccc2OC[C@H]1C | inactive |
| C[C@@H]1CCCCO[C@@H](CN(C)C(=O)Nc2ccc(C(F)(F)F)cc2)[C@@H](C)CN([C@H](C)CO)C(=O)c2cc(NC(=O)Cc3ccccc3)ccc2O1 | inactive |
| C[C@@H]1CCCCO[C@@H](CN(C)C(=O)C2CCCCC2)[C@@H](C)CN([C@H](C)CO)C(=O)c2cc(NC(=O)Nc3cccc4ccccc34)ccc2O1 | inactive |
| C[C@@H]1CN([C@H](C)CO)C(=O)c2cc(NC(=O)Nc3ccc4c(c3)OCO4)ccc2O[C@@H](C)CCCCO[C@@H]1CN(C)Cc1ccc(Cl)c(Cl)c1 | inactive |
| C[C@@H]1CCCCO[C@H](CN(C)C(=O)c2ccccc2)[C@H](C)CN([C@@H](C)CO)C(=O)c2cc(NS(=O)(=O)c3ccccc3)ccc2O1 | inactive |
